Results reported in PubChem BioAssay (NCI).
Compounds without any hit were thinned out: in the full panel of roughly 79,000, 15% have a hit. The source made the active and inactive calls. Rule as the data show it: active = growth inhibition above about 70%; inactive = the rest.

What was measured:
[1] = NCI Yeast Anticancer Drug Screen. Data for the rad52 strain (AID 147);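 also: 0% = growth of vehicle-treated control cultures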; conditions: S. cerevisiae rad52 mutant growth inhibition, stronger effect = higher value
Outline: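 Yeast strain carrying a DNA damage repair alteration was exposed to test compounds. Growth inhibition was measured relative to vehicle-treated controls.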

[2] = NCI Yeast Anticancer Drug Screen. Data for the wt1 strain (AID 149);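 also: 0% = growth of vehicle-treated wt1 cultures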; conditions: S. cerevisiae wt1 strain (SPY 50644) growth inhibition, stronger effect = higher value
Outline: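 Compounds are added to wt1 yeast cultures. Growth is then measured. Inhibition is expressed relative to vehicle-treated controls.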

[3] = NCI Yeast Anticancer Drug Screen. Data for the rad50EPP+ strain (AID 151);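 also: 0% = growth of vehicle-treated control cultures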; conditions: S. cerevisiae rad50 mutant strain, stronger effect = higher value
Outline: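 Yeast strain carrying rad50 alteration (rad50EPP+) exposed to compounds; growth inhibition measured relative to vehicle-treated controls.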

[4] = NCI Yeast Anticancer Drug Screen. Data for the rad50 strain (AID 155);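 also: 0% = growth of vehicle-only cultures of the same strain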; conditions: S. cerevisiae rad50 strain growth inhibition, stronger effect = higher value
Outline: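 Inhibition values express reduced yeast growth in compound-treated cultures relative to vehicle-treated controls.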

[5] = NCI Yeast Anticancer Drug Screen. Data for the mec2-1 strain (AID 157); conditions: S. cerevisiae mec2-1 strain, stronger effect = higher value
Outline: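 mec2-1 yeast strain, carrying an alteration in DNA damage repair or cell cycle control, was exposed to compounds; growth inhibition was measured relative to vehicle-treated controls.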

[6] = NCI Yeast Anticancer Drug Screen. Data for the rad14 strain (AID 159);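 also: 0% = growth of vehicle-treated control cultures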; conditions: S. cerevisiae rad14 strain growth inhibition, stronger effect = higher value
Outline: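 A mutant yeast strain defective in DNA damage repair is treated with compound; inhibition of its growth is scored against untreated, vehicle-exposed cultures.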

[7] = NCI Yeast Anticancer Drug Screen. Data for the CLN2oe strain (AID 163);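 also: 0% = growth of vehicle-only control cultures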; conditions: S. cerevisiae CLN2oe strain, stronger effect = higher value
Outline: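 Yeast cells carrying a defined cell-cycle control alteration were exposed to test compounds. Growth inhibition was scored against vehicle-treated control cultures.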

[8] = NCI Yeast Anticancer Drug Screen. Data for the cln2 rad14 strain (AID 165);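 also: 0% = growth equal to vehicle treated cultures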; conditions: S. cerevisiae cln2 rad14 strain, stronger effect = higher value
Outline: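 Yeast carrying cln2 and rad14 alterations (cell cycle control and DNA damage repair) were exposed to compounds. Growth inhibition was measured against vehicle-treated controls.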

[9] = NCI Yeast Anticancer Drug Screen. Data for the bub3 strain (AID 167); conditions: S. cerevisiae bub3 mutant strain, stronger effect = higher value
Outline: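 Steps: expose the mutant yeast strain to compound; grow alongside vehicle-treated cultures; measure growth; express inhibition against the vehicle cultures.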

[10] = NCI Yeast Anticancer Drug Screen. Data for the wt2 strain (AID 169);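 also: 0% = growth of vehicle-treated yeast cultures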; conditions: S. cerevisiae wt2 strain growth inhibition, stronger effect = higher value
Outline: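 Yeast cells were exposed to test compounds, and growth inhibition was measured relative to vehicle-treated controls.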

[11] = NCI Yeast Anticancer Drug Screen. Data for the mlh1 strain (AID 171);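 also: 0% = growth of vehicle-treated control cultures of the same strain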; conditions: S. cerevisiae mlh1 strain growth inhibition, stronger effect = higher value
Outline: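 Yeast carrying a defined genetic alteration in DNA damage repair or cell cycle control were exposed to test compounds. Growth inhibition was measured relative to vehicle-treated controls.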

[12] = NCI Yeast Anticancer Drug Screen. Data for the sgs1 strain (AID 173);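 also: 0% = growth of vehicle-only control cultures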; conditions: S. cerevisiae sgs1 mutant, stronger effect = higher value
Outline: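 Yeast mutant strains carrying defined defects in DNA damage repair or cell cycle control were exposed to test compounds. Growth inhibition was scored against vehicle-treated controls.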

[13] = NCI Yeast Anticancer Drug Screen. Data for the mlh1 rad18 strain (AID 175); conditions: S. cerevisiae mlh1 rad18 strain growth inhibition, stronger effect = higher value
Outline: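 Growth inhibition of the yeast strain was measured after compound exposure and expressed relative to vehicle-treated controls. The strain carries defined defects in DNA damage repair.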

[14] = NCI Yeast Anticancer Drug Screen. Data for the rad18 strain (AID 177); conditions: S. cerevisiae rad18 mutant growth inhibition, stronger effect = higher value
Outline: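 Yeast carrying a defined DNA damage repair alteration were exposed to compounds. Growth inhibition was expressed relative to vehicle-treated controls.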

[15] = at 5.0 µM (retest, dose inferred, filed as 0.5)
[16] = at 50.0 µM (retest, dose inferred, filed as 5.0)

Measured: growth inhibition

N#C/C(=C1C=C/C(=N/O)c2ccccc2/1)c1ccccc1
active: [1]; at 33.0 µM 84% | [1]; at 100.0 µM 71% | [4]; at 33.0 µM 92% | [4]; [16] 97% | [4]; at 50.0 µM 96.6% | [4]; at 100.0 µM 87% | [5]; [16] 97% | [5]; at 50.0 µM 98% | [6]; at 100.0 µM 71% | [8]; [16] 97% | [8]; at 50.0 µM 95.8% | [9]; [16] 95% | [9]; at 50.0 µM 97.7% | [11]; at 33.0 µM 73% | [12]; at 33.0 µM 95% | [13]; [16] 96% | [13]; at 50.0 µM 91.5% | [14]; at 33.0 µM 88% | [14]; at 100.0 µM 80%
inactive: [1]; at 1.2 µM -1% | [1]; at 3.7 µM -1% | [1]; at 11.0 µM 1% | [2]; at 1.2 µM -3% | [2]; at 3.7 µM -4% | [2]; at 11.0 µM -6% | [2]; at 33.0 µM 53% | [2]; at 100.0 µM 56% | [3]; at 1.2 µM 7% | [3]; at 3.7 µM 13% | [3]; at 11.0 µM 16% | [3]; at 33.0 µM 36% | [3]; at 100.0 µM 35% | [4]; at 1.2 µM 2% | [4]; at 3.7 µM 1% | [4]; [15] 47% | [4]; at 11.0 µM 4% | [5]; at 1.2 µM -3% | [5]; at 3.7 µM -8% | [5]; [15] 24% | [5]; at 11.0 µM -8% | [5]; at 33.0 µM 52% | [5]; at 100.0 µM 49% | [6]; at 1.2 µM -3% | [6]; at 3.7 µM -6% | [6]; at 11.0 µM -3% | [6]; at 33.0 µM 55% | [7]; at 1.2 µM -5% | [7]; at 3.7 µM -6% | [7]; at 11.0 µM -6% | [7]; at 33.0 µM 49% | [7]; at 100.0 µM 62% | [8]; [15] 8% | [9]; at 1.2 µM -6% | [9]; at 3.7 µM -10% | [9]; [15] 49% | [9]; at 11.0 µM -8% | [9]; at 33.0 µM 42% | [9]; at 100.0 µM 50% | [10]; at 1.2 µM -4% | [10]; at 3.7 µM -5% | [10]; at 11.0 µM -4% | [10]; at 33.0 µM 49% | [10]; at 100.0 µM 36% | [11]; at 1.2 µM -1% | [11]; at 3.7 µM -2% | [11]; at 11.0 µM 1% | [11]; at 100.0 µM 57% | [12]; at 1.2 µM -2% | [12]; at 3.7 µM -2% | [12]; at 11.0 µM 1% | [12]; at 100.0 µM 66% | [13]; [15] 49% | [14]; at 1.2 µM -1% | [14]; at 3.7 µM 3% | [14]; at 11.0 µM -1%

CN(N=O)c1ccc(/C=C/c2ccnc3ccccc23)cc1
inactive: [1]; at 1.2 µM 2% | [1]; at 3.7 µM 9% | [1]; at 11.0 µM 35% | [2]; at 1.2 µM 0% | [2]; at 3.7 µM 2% | [2]; at 11.0 µM 8% | [2]; at 33.0 µM 20% | [2]; at 100.0 µM 57% | [3]; at 1.2 µM 7% | [3]; at 3.7 µM 26% | [3]; at 11.0 µM 68% | [4]; at 1.2 µM 5% | [4]; at 3.7 µM 14% | [4]; [15] 23% | [4]; at 11.0 µM 42% | [5]; at 1.2 µM 3% | [5]; at 3.7 µM 5% | [5]; [15] 7% | [5]; at 11.0 µM 13% | [5]; at 33.0 µM 34% | [5]; [16] 32% | [5]; at 50.0 µM 42.5% | [6]; at 1.2 µM 3% | [6]; at 3.7 µM 3% | [6]; at 11.0 µM 10% | [6]; at 33.0 µM 24% | [7]; at 1.2 µM 3% | [7]; at 3.7 µM -4% | [7]; at 11.0 µM 5% | [7]; at 33.0 µM 15% | [7]; at 100.0 µM 56% | [8]; [15] -10% | [8]; [16] 12% | [8]; at 50.0 µM 19.6% | [9]; at 1.2 µM -3% | [9]; at 3.7 µM 3% | [9]; [15] 4% | [9]; at 11.0 µM 16% | [9]; at 33.0 µM 32% | [9]; [16] 25% | [9]; at 50.0 µM 37% | [9]; at 100.0 µM 68% | [10]; at 1.2 µM -4% | [10]; at 3.7 µM 1% | [10]; at 11.0 µM 7% | [10]; at 33.0 µM 28% | [11]; at 1.2 µM 3% | [11]; at 3.7 µM 5% | [11]; at 11.0 µM 13% | [11]; at 33.0 µM 31% | [12]; at 1.2 µM -2% | [12]; at 3.7 µM 3% | [12]; at 11.0 µM 10% | [12]; at 33.0 µM 55% | [13]; [15] 3% | [13]; [16] 68% | [14]; at 1.2 µM 0% | [14]; at 3.7 µM 2% | [14]; at 11.0 µM 16% | [14]; at 33.0 µM 55%
active: [1]; at 33.0 µM 85% | [1]; at 100.0 µM 96% | [3]; at 33.0 µM 90% | [3]; at 100.0 µM 98% | [4]; at 33.0 µM 89% | [4]; [16] 87% | [4]; at 50.0 µM 95.8% | [4]; at 100.0 µM 95% | [5]; at 100.0 µM 90% | [6]; at 100.0 µM 71% | [10]; at 100.0 µM 81% | [11]; at 100.0 µM 86% | [12]; at 100.0 µM 90% | [13]; at 50.0 µM 78.6% | [14]; at 100.0 µM 91%

Oc1ccccc1N=Cc1ccc(Cl)cc1
active: [4]; at 100.0 µM 82% | [9]; at 11.0 µM 70% | [9]; at 33.0 µM 78% | [9]; [16] 73% | [9]; at 50.0 µM 71.5% | [9]; at 100.0 µM 81%
inactive: [1]; at 1.2 µM 5% | [1]; at 3.7 µM 10% | [1]; at 11.0 µM 20% | [1]; at 33.0 µM 29% | [1]; at 100.0 µM 39% | [2]; at 1.2 µM 14% | [2]; at 3.7 µM 12% | [2]; at 11.0 µM 10% | [2]; at 33.0 µM 15% | [2]; at 100.0 µM 17% | [3]; at 1.2 µM 6% | [3]; at 3.7 µM 21% | [3]; at 11.0 µM 35% | [3]; at 33.0 µM 52% | [3]; at 100.0 µM 59% | [4]; at 1.2 µM 9% | [4]; at 3.7 µM 54% | [4]; [15] 16% | [4]; at 11.0 µM 42% | [4]; at 33.0 µM 59% | [4]; [16] 26% | [4]; at 50.0 µM 32% | [5]; at 1.2 µM 17% | [5]; at 3.7 µM 16% | [5]; [15] -23% | [5]; at 11.0 µM 18% | [5]; at 33.0 µM 22% | [5]; [16] 24% | [5]; at 50.0 µM 29.1% | [5]; at 100.0 µM 40% | [6]; at 1.2 µM 5% | [6]; at 3.7 µM 5% | [6]; at 11.0 µM 11% | [6]; at 33.0 µM 20% | [6]; at 100.0 µM 34% | [7]; at 1.2 µM -4% | [7]; at 3.7 µM -2% | [7]; at 11.0 µM -1% | [7]; at 33.0 µM 1% | [7]; at 100.0 µM 9% | [8]; [15] 2% | [8]; [16] 14% | [8]; at 50.0 µM -9.8% | [9]; at 1.2 µM 33% | [9]; at 3.7 µM 55% | [9]; [15] 56% | [10]; at 1.2 µM 14% | [10]; at 3.7 µM 16% | [10]; at 11.0 µM 4% | [10]; at 33.0 µM 8% | [10]; at 100.0 µM 13% | [11]; at 1.2 µM 12% | [11]; at 3.7 µM 10% | [11]; at 11.0 µM 11% | [11]; at 33.0 µM 18% | [11]; at 100.0 µM 27% | [12]; at 1.2 µM 17% | [12]; at 3.7 µM 13% | [12]; at 11.0 µM 19% | [12]; at 33.0 µM 23% | [12]; at 100.0 µM 29% | [13]; [15] 41% | [13]; [16] 53% | [13]; at 50.0 µM 60.5%
